This passage reports growth inhibition results from PubChem BioAssay (NCI).

Molecules are shown by their SMILES. Compounds without any hit were thinned out: in the full panel of roughly 79,000, 15% have a hit. Calls of active or inactive are those of the source. No stated cut-off is given here; in the data, active means growth inhibition above about 70%; inactive means the rest. Where a SMILES comes first, the peptide text is derived from it. The star is where a group is joined. Cbz = O=C(OCc1ccccc1)*

This assay can be described thus: NCI Yeast Anticancer Drug Screen. Data for the rad50 strain (AID 155).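 Further: 0% = growth of vehicle-only cultures of the same strain.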 Conditions: S. cerevisiae rad50 strain growth inhibition; at 50.0 µM; hits give high values. In a few lines:
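Compounds were tested on a yeast strain with an engineered DNA damage repair alteration; the reported value is growth inhibition normalised to vehicle treatment.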
On to `CC(C)(CS(C)(=O)=O)C(=O)O`, for which the growth inhibition was 2.5% (inactive).
Turning to `COC(=O)C(CO)NC(=O)C(CO)NC(=O)OCc1ccccc1` (stereo not drawn) (Cbz-Ser-Ser-OMe; configuration not given here), the growth inhibition is -9.8% (inactive).
As for `O=C1O/C(=C(\Br)c2ccc([N+](=O)[O-])cc2)c2ccccc21`, the growth inhibition was 30.4% (inactive).
Consider `CC(=O)OCC1OC(n2c(-c3ccc(C)cc3)cc(-c3ccccc3)c(C#N)c2=S)C(OC(C)=O)C(OC(C)=O)C1OC(C)=O` (stereo not given), for which the growth inhibition is 17.9% (inactive).
On to `Cc1ccc(C(=O)/C=C/c2ccc(N(C)C)cc2)cc1`, for which the growth inhibition is 38.8% (inactive).
For the compound `Clc1cc(Cl)c(Cl)c(Cl)c1Cl`, the growth inhibition is -4.1% (inactive).
As for `Cc1c(-c2ccccc2)[nH]c2ccc(Cl)cc2c1=O`, the figure is -7.5% (inactive); as for `CN(C)C(=O)C(c1ccccc1)P(=O)(c1ccccc1)c1ccccc1` (stereo not given), -7.9% (inactive).
As to `O=[N+]([O-])c1ccc(SC2=NCCCN2C2CCCCC2)c(Cl)c1`, the growth inhibition is -0.1% (inactive).
Take `C/C(=N\NC(=O)C1CCCO1)c1cccc2ccccc12` (stereo not given): the growth inhibition was 3.1% (inactive).
On to `COc1ccc(Sc2cccc(Cl)c2)c(C(=O)O)c1`, for which the growth inhibition was -21.8% (inactive).
As for `NC(=S)N/N=C\C(CC(O)C(O)CO)=N\NC(N)=S` (stereo not given), the figure is 4.95% (inactive); as for `COC(=O)/C=C1/CC[C@H]2[C@@H]3CCC4=CC(=O)CC[C@]4(C)[C@H]3C(=O)C[C@]12C`, 42.5% (inactive); as for `CCCCCCC1N(C(C#N)c2ccccc2)CCCN1C(C#N)c1ccccc1` (stereo not given), 19.8% (inactive).
For the compound `CC(C)(C)n1nnnc1N`, the growth inhibition was -8.55% (inactive).
On to `C/C(=N/O)c1ccc(O)cc1O`, for which the growth inhibition was -16.7% (inactive).
`CC(=O)OC1CC23CCC(=O)C2(CC3)C1` (stereo not given): the growth inhibition was 19.9% (inactive).
Take `N#Cc1c(C(F)(F)F)cc(-c2cccs2)nc1SC(C(=O)Nc1c(F)cccc1F)c1ccccc1` (stereo not given): the growth inhibition was 15.8% (inactive).
Consider `NC(=S)c1ccc[n+](Cc2c(Cl)cccc2Cl)c1`, for which the growth inhibition is 11.9% (inactive).
`O=C1CC(c2ccccc2)NCN1` (stereo not given): the growth inhibition is 3.95% (inactive).
On to `O=C(C[n+]1cc(Br)cc(Br)c1)c1ccc(Br)cc1`, for which the growth inhibition was -16.9% (inactive).
With `COc1ccccc1C(OC)c1ccccc1C(=O)O` (stereo not given), the growth inhibition is -10.9% (inactive).
The result for `COc1cc(C(C)Cl)ccc1OC(=O)c1ccccc1` (stereo not given) reads 10.8% (inactive); that for `N=C(c1ccc2ccccc2c1)c1ccccc1Cc1ccccc1`, 17.2% (inactive).
As to `COc1cc([C@@H]2C3C(=O)c4ccccc4C3[C@@H](c3cc(OC)c(OC)c(OC)c3)C23Cc2ccccc2C3=O)cc(OC)c1OC` (stereo not given in full), the growth inhibition was -6.5% (inactive).
Turning to `CC(C)n1nnnc1-c1ccccc1`, the growth inhibition is -6.45% (inactive).
With `NC1NC(=O)C(CCCOc2ccc([N+](=O)[O-])cc2)C(c2ccccc2)N1` (stereo not given), the growth inhibition is 3.55% (inactive).
Regarding `N#C/C(=C\c1ccco1)c1ccc([N+](=O)[O-])cc1`, the growth inhibition was 16.2% (inactive).
As for `COc1cc2c(cc1O)CN1Cc3c(ccc(OC)c3O)C2C1` (stereo not given), the growth inhibition was -16% (inactive).
Take `CCCCC1(CO)NC(=O)NC1=O` (stereo not given): the growth inhibition was -4.5% (inactive).
In the case of `c1ccc(-c2cc(-c3ccccc3)c3ccc4c(-c5ccccc5)cc(-c5ccccc5)c5ccc2c3c54)cc1`, the growth inhibition is -43% (inactive).
For `CN(C(=O)Sc1ccc([N+](=O)[O-])cc1)c1ccc([N+](=O)[O-])cc1`, the growth inhibition is 1.3% (inactive).
Regarding `COC(=O)c1c[nH]c(C=O)c1C`, the growth inhibition was 15.8% (inactive).
For `O=C(N/N=C/c1ccc(Cl)cc1Cl)c1cccc([N+](=O)[O-])c1`, the growth inhibition is 0.65% (inactive).
`CCOC(=O)C(C#N)=C1c2ccccc2Oc2ccccc21`: the growth inhibition is -3.7% (inactive).
As for `NC1c2ccccc2CCc2ccccc21`, the figure is 13.6% (inactive); as for `Clc1ccc(CCn2cncn2)cc1`, -15.6% (inactive); as for `O=C(Nc1ncnc2c1ncn2C1OC(COC(=O)c2ccccc2)C(OC(=O)c2ccccc2)C1OC(=O)c1ccccc1)c1ccccc1` (stereo not given), 5.15% (inactive).
On to `COc1ccc(CC2OC(C)CC(C)(C)O2)cc1` (stereo not given), for which the growth inhibition was 38.2% (inactive).
With `CSc1nc2nc[nH]c(=O)c2[nH]1`, the growth inhibition was -3.55% (inactive).
